In the library only some 3.5% were active in any assay of this set; here they are far more common.
KDM4E inh – inhibitors of human JMJD2E histone demethylase; Potency, µM (titrated, usually from 57.1 µM), inactives show at the highest dose activity change, negative = inhibition, most hits filed as inhibitors; 1.6% of 230,000 active; B2RXH2; AID 2147; JMJD2E catalytic domain, FDH-coupled NADH fluorescence (FDH is formaldehyde dehydrogenase);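 further: 0% = wells with enzyme and -100% = buffer wells without enzyme; nearly all actives have a fitted effect of over 50% in size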
Target sequence (B2RXH2 1-337 limits assumed): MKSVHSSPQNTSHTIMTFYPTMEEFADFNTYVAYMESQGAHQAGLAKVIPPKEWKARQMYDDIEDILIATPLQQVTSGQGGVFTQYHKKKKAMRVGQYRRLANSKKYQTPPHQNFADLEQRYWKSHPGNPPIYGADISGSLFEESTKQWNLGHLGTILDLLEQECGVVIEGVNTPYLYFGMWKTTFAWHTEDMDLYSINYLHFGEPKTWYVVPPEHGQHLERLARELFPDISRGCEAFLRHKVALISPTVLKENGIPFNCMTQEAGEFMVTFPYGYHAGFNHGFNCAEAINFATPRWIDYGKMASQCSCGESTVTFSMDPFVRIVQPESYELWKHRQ
Tau fibril FP – inhibitors of human tau fibril formation; AID 1468; Potency, µM (highest dose often 57.7 µM), inactives show at the top dose activity, negative = inhibition, usual class: inhibitors; 0.39% of 280,000 active; K18 P301L tau heparin fibrillization, Alexa594 FP, 6 h; further: nearly all actives have a fitted effect of over 55% in size
Target sequence (P10636 561-689 P618L limits assumed): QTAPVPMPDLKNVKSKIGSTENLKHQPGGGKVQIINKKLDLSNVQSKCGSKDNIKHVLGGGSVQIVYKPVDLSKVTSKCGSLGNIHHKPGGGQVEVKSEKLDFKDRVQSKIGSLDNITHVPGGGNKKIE
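Human tau K18 […] P301L fragment, 15 uM unlabeled plus 0.24 uM Alexa 594-labeled tau (final), with compound and 20 uM heparin in 100 mM sodium acetate pH 7; 6 hr at 37 C, then Alexa 594 FP read.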
TRb SRC2 PPI – inhibitors of human thyroid hormone receptor beta-SRC2 interaction. TRbeta-SRC2 peptide binding, fluorescence polarization; receptor liganded with 1 µM T3. Potency, µM (series often up to 106 µM), without a hit: top-dose activity change, negative = inhibition, hits mostly inhibitors. 0.065% of 280,000 active;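 further: plate controls were bound peptide for no effect and peptide without receptor for full effect; nearly all actives have a fitted effect of over 50% in size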
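Fluorescence polarization of 20 nM Texas Red SRC2 peptide with 0.6 uM human TRb ligand-binding domain, in Tris buffer with 1uM T3 and 5% DMSO. Incubated 5 hr ambient; normalized to unbound and bound controls.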
TR SRC2 fluor cs – alters Texas Red total fluorescence, flagging assay interference. TRb/SRC2 Texas Red total fluorescence interference. Potency, µM (top dose mostly 106 µM), for the others: top-dose fluorescence change, negative = quenching. 0.29% of 280,000 active; active means well fitted curve in either direction with a large enough effect; inconclusive means small, poorly fitted or top-dose-only effect
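Human TRβ ligand-binding domain (0.6 uM) and Texas Red SRC2 peptide (20 nM) in Tris buffer with 1 uM T3 and 5% DMSO were incubated with pinned compound for 5 hr at ambient temperature. Total fluorescence was computed as S + 2P (555/632 nm).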
Tau fibril ThT – blocks human tau fibril formation measured by thioflavin T; P10636; recombinant tau K18 P301L, heparin-induced fibrillization, ThT fluorescence; Potency, µM (doses to about 57.4 µM), without a hit: top-dose activity, negative = inhibition, hits mostly inhibitors; 2.1% of 270,000 active; AID 1460; further: nearly all actives have a fitted effect of over 55% in size
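Using a mix of unlabeled (15 uM) and Alexa 594-labeled (0.24 uM) tau K18 P301L, heparin-triggered fibrillization over 6 hr at 37 C was scored by ThT fluorescence.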
Tau fluor cs – counter-screen for tau fibril formation inhibitors. 0.93% of 280,000 active. AID 1463. tau K18 P301L (four-repeat tau fragment) Alexa594 fluorescence, heparin fibrillization. Potency, µM (titrated, usually from 57.7 µM), inactives show at the top dose activity change, negative = decrease; further: nearly all actives have a fitted effect of over 55% in size
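Human K18 P301L tau (15 uM unlabeled plus 0.24 uM Alexa 594-labeled, final) in 100 mM sodium acetate pH 7 was mixed with compound and 20 uM heparin and incubated 6 hr at 37 C.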
The depositor's hits bear a star; ? = inconclusive; · = no result shown; [ ] = dose if it differs, or a comment. Unless noted, the call rests on the fitted dose curve; in most records, active means well fitted curve in the direction sought with a large enough effect; inconclusive means small, poorly fitted or top-dose-only effect, or another doubt; inactive means no such curve, though single readings can be large; an effect the other way counts as inactive or inconclusive. Unless noted, on the % scale 0 is the no-effect control and ±100 the full control effect; potency means the concentration at half of the fitted maximal effect.

SMILES	KDM4E inh	Tau fibril FP	TRb SRC2 PPI	TR SRC2 fluor cs	Tau fibril ThT	Tau fluor cs
COc1ccc(C2C(C(C)=O)=C(C)N=c3s/c(=C\c4ccco4)c(=O)n32)c(OC)c1 (configuration not stated)	-10.3%	-6.2%	2.7%	-1.1%	12.6µM*	?
C[C@@H]1Nc2ccc(Cl)cc2S(=O)(=O)N1	?	4.2%	-1.5%	-2.5%	-8.1%	-7.1%
CC1=NN(c2ccccc2)C(=O)C1N=Nc1ccc(N)cc1 (configuration not stated)	14.1µM*	-10.8%	-20.4%	4.9%	11.2µM*	15.8µM*[quencher]
COc1cccc(C2SCC(=O)N2c2ccc(Cl)cc2)c1OC (configuration not stated)	-2.3%	?	5.8%	-1.5%	1.0%	0.5%
COC(=O)[C@@H](N)Cc1ccc(O)cc1	3.4%	-6.0%	1.0%	-9.7%	-3.2%	-3.9%
CCc1cc2c3c(c1)C(C)CC(C)(C)N3C(=O)/C2=C1\SC(=O)NC1=O (configuration not stated)	2.4%	2.7%	9.4%	0.5%	14.1µM*	?
NC(=O)CC(NC(=O)c1ccccc1)c1ccc(NCCc2ccc(Cl)cc2)c([N+](=O)[O-])c1 (configuration not stated)	2.5%	-11.6%	1.2%	-1.8%	12.6µM*	?
Oc1ccc(-c2csc(Nc3ncccn3)n2)cc1	5.0%	11.5%	-5.4%	-6.0%	?	-28.3%
O=C(CSc1nc2ccccc2[nH]1)Nc1nc(-c2cccc(Br)c2)cs1	-3.8%	14.1µM*	7.4%	-2.2%	-11.2%	?
CCN(CC)c1ccc(/C=N/NC(=O)c2ccoc2C)cc1	?	-2.7%	4.2%	-0.6%	10µM*	?
COC(=O)c1nc2nc(C)cc(C(F)(F)F)n2n1	1.4%	5.1%	0.2%	1.9%	2.3%	10.3%
COc1ccc(Cc2nnc(N/N=C/c3ccc(O)cc3)[nH]c2=O)cc1OC	14.1µM*	-6.3%	1.2%	-3.7%	-8.5%	-14.2%
Fc1cccc(NC(=S)NCc2ccc(Cl)cc2)c1	-3.1%	-13.0%	-0.1%	-2.1%	7.0%	-25.9%
O=C(O)c1ccccc1N/N=C/c1cc(Br)cc(Br)c1O	-8.9%	21.8%	-3.0%	-9.3%	14.1µM*	?
O=[N+]([O-])c1cccc(-c2ccc(C(=S)N3CCN(c4ccccc4)CC3)o2)c1	-5.2%	?	-0.3%	-2.3%	20µM*	?
CCN=c1scc(-c2ccco2)n1/N=C/c1ccc(OC)c(O)c1	-0.1%	?	7.0%	-2.6%	10µM*	15.8µM*[quencher]
COc1ccc(-c2cn3c(n2)sc2cc(C(=O)Nc4cc(OC)cc(OC)c4)ccc23)cc1	·	-3.0%	-15.1%	0.0007µM*[quencher]	-2.0%	2.8%
CCN(CC)S(=O)(=O)c1cccc(-c2n[nH]c(=S)n2/N=C/c2ccc(Br)cc2)c1	4.3%	?	2.4%	-0.1%	-8.7%	?
Cc1ccc(-c2[nH]nc3c2C(c2ccoc2)C(C#N)=C(N)O3)cc1C (configuration not stated)	?	?	2.4%	-1.4%	31.6µM*	?
COc1cccc(N2CCN(c3ncnc4c3[nH]c3ccc(F)cc34)CC2C)c1 (configuration not stated)	?	?	8.0%	-6.7%	?	17.8µM*[quencher]
O=C(CCC(=O)c1ccc(Oc2ccccc2)cc1)Nc1ccc(Cl)cc1Cl	4.0%	-3.2%	8.2%	0.3%	-20.9%	-17.0%
Cc1[nH]n(-c2ncc(-c3ccccc3)s2)c(=O)c1C(c1ccc(Cl)cc1)C(C#N)C#N (configuration not stated)	-29.1%	?	-5.6%	-14.3%	14.1µM*	?
COc1ccc(-c2nnc(Nc3ccc(CC(N)=O)cc3)c3ccccc23)cc1	8.8%	5.2%	?	35.5µM*[quencher]	-1.0%	-3.8%
CCN(CC)c1ccc(/C=C2\C(=O)c3ccc(C(=O)O)cc3C2=O)cc1	-3.0%	?	25.4%	?	2µM*	-7.4%
CC(C)(C)NC(=O)c1ccc(NC(=O)C2COc3ccccc3O2)cc1 (configuration not stated)	-1.4%	4.1%	-4.9%	-4.8%	-20.4%	-1.8%
O=C(Nc1ccc(OC(F)(F)F)cc1)Nc1cccnc1	-2.8%	-13.2%	-7.7%	-0.6%	6.0%	-21.2%
COc1ccc(N/C(C)=C/C(=O)c2ccccc2)cc1	-16.4%	8.1%	-1.8%	-7.6%	?	-12.3%
Cc1ccccc1OCCSc1nnc(C)n1-c1ccccc1	15.9%	-3.8%	6.6%	1.4%	-2.8%	-5.4%
O=C(N/N=C/c1sc2ccccc2c1O)c1cccc2ccccc12	25.1µM*	-12.6%	3.3%	-4.5%	10µM*	?
CCOC(=O)C1=C(C)N=c2s/c(=C3\C(=O)Nc4ccccc43)c(=O)n2C1c1ccc2c(c1)OCO2 (configuration not stated)	-21.0%	?	-10.7%	-3.6%	17.8µM*	?

Source: PubChem (National Center for Advancing Translational Sciences (NCATS))
